Calls of active or inactive are those of the source. Rule for the calls: active = hit-call score of the fitted dose curve at least 0.9, where 1 is the maximum; inactive = score below 0.9.
What was measured:
[1] = read-out: Vascular cell adhesion molecule 1 (VCAM1), VCAM1 (gene 7412); experiment: BSK_CASM3C_VCAM1: BioMAP Diversity Plus: CASM3C Assay for Vascular cell adhesion molecule 1 (VCAM1) Biomarker Activity (AID 2283055); settings: primary human coronary artery smooth muscle cells; actives raise or lower the signal;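 note: VCAM-1 protein level quantified by ELISA on the cells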
[2] = read-out: Collagen III, COL3A1 (gene 1281); experiment: BSK_hDFCGF_CollagenIII: BioMAP Diversity Plus: hDFCGF Assay for Collagen III Biomarker Activity (AID 2283056); settings: primary human foreskin fibroblasts; actives raise or lower the signal
Summary of the method: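 ELISA read-out of collagen III from human skin fibroblast cultures sampled 24 h post-dosing. Values were derived by bidirectional fitting relative to the DMSO vehicle control.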

[3] = read-out: Epidermal growth factor receptor (EGFR), EGFR (gene 1956); experiment: BSK_hDFCGF_EGFR: BioMAP Diversity Plus: hDFCGF Assay for Epidermal growth factor receptor (EGFR) Biomarker Activity (AID 2283057); settings: primary human foreskin fibroblasts; actives raise or lower the signal
Summary of the method: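 Primary human foreskin fibroblasts were exposed to compound for 24 h, after which cell-surface EGFR was quantified by ELISA. Activity was fitted bidirectionally against the DMSO negative control as baseline.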

[4] = read-out: Interleukin-8 (IL8), CXCL8 (gene 3576); experiment: BSK_hDFCGF_IL8: BioMAP Diversity Plus: hDFCGF Assay for Interleukin-8 (IL8) Biomarker Activity (AID 2283058); settings: primary human foreskin fibroblasts; actives raise or lower the signal
Summary of the method: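 Cells used are human skin primary fibroblasts. Chemical is added, cultures run 24 h, then IL-8 is quantified by ELISA, and gain or loss versus DMSO control is fitted in both directions.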

[5] = BSK_hDFCGF_Proliferation: Cell Proliferation Assessment in the BioMAP Diversity Plus: hDFCGF Assay (AID 2283059); settings: primary human foreskin fibroblasts;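 note: curves fitted for both rise and fall of signal versus DMSO baseline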
Summary of the method: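 Steps: dose primary human dermal fibroblasts (foreskin); […] fix in 10% TCA; stain with 0.1% SRB; read 560 nm; fit gain or loss of signal against DMSO.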

[6] = read-out: Macrophage colony-stimulating factor (MCSF), CSF1 (gene 1435); experiment: BSK_hDFCGF_MCSF: BioMAP Diversity Plus: hDFCGF Assay for Macrophage colony-stimulating factor (MCSF) Biomarker Activity (AID 2283060); settings: primary human foreskin fibroblasts; actives raise or lower the signal
Summary of the method: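 Primary human foreskin fibroblasts dosed with chemical; 24 h later, M-CSF quantified by ELISA; curves fitted in both directions vs DMSO negative control.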

[7] = BSK_hDFCGF_SRB: Viability Assessment in the BioMAP Diversity Plus: hDFCGF Assay (AID 2283061); settings: primary human foreskin fibroblasts;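 note: cells exposed to compound for 24 h before the read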
Summary of the method: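 Readout is SRB absorbance at 560 nm, reflecting total protein in parallel cultures of human foreskin fibroblasts harvested 24 h after chemical dosing. Activity was fitted bidirectionally relative to DMSO.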

[8] = read-out: TIMP metallopeptidase inhibitor 1 (TIMP1), TIMP1 (gene 7076); experiment: BSK_hDFCGF_TIMP1: BioMAP Diversity Plus: hDFCGF Assay for TIMP metallopeptidase inhibitor 1 (TIMP1) Biomarker Activity (AID 2283062); settings: primary human foreskin fibroblasts; actives raise or lower the signal
Summary of the method: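 Human skin fibroblasts (primary), hDFCGF system; compound exposure 24 h; TIMP-1 by ELISA; bidirectional fit vs DMSO negative control; overt cytotoxicity by SRB in parallel wells.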

[9] = read-out: Monokine induced gamma interferon (MIG), CXCL9 (gene 4283); experiment: BSK_hDFCGF_MIG: BioMAP Diversity Plus: hDFCGF Assay for Monokine induced gamma interferon (MIG) Biomarker Activity (AID 2283063); settings: primary human foreskin fibroblasts; actives raise or lower the signal
Summary of the method: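 Chemicals were added to primary human foreskin fibroblast cultures, which were sampled 24 h later. MIG levels were then quantified by ELISA and responses fitted in both directions relative to DMSO.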

[10] = read-out: Matrix Metallopeptidase 1 (MMP1), MMP1 (gene 4312); experiment: BSK_hDFCGF_MMP1: BioMAP Diversity Plus: hDFCGF Assay for Matrix Metallopeptidase 1 (MMP1) Biomarker Activity (AID 2283064); settings: primary human foreskin fibroblasts; actives raise or lower the signal
Summary of the method: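 Primary human foreskin fibroblasts in the hDFCGF system were dosed with test chemical, and MMP1 was measured by ELISA 24 h later. Values come from bidirectional curve fitting against the DMSO baseline.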

[11] = read-out: Vascular cell adhesion molecule 1 (VCAM1), VCAM1 (gene 7412); experiment: BSK_hDFCGF_VCAM1: BioMAP Diversity Plus: hDFCGF Assay for Vascular cell adhesion molecule 1 (VCAM1) Biomarker Activity (AID 2283065); settings: primary human foreskin fibroblasts; actives raise or lower the signal;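 for AC50: VCAM-1 protein level quantified by ELISA after 24 h chemical exposure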
Summary of the method: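 Human foreskin fibroblast primary cells, chemical exposure 24 h; VCAM-1 by ELISA; bidirectional fit, DMSO = negative control/baseline.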

[12] = read-out: Plasminogen activator inhibitor-1 (PAI1), SERPINE1 (gene 5054); experiment: BSK_hDFCGF_PAI1: BioMAP Diversity Plus: hDFCGF Assay for Plasminogen activator inhibitor-1 (PAI1) Biomarker Activity (AID 2283066); settings: primary human foreskin fibroblasts; actives raise or lower the signal
Summary of the method: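 Human foreskin fibroblasts in the hDFCGF system were dosed with compound for 24 h; PAI-1 was quantified by ELISA. Bidirectional curve fitting used DMSO as negative control and baseline.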

[13] = read-out: Intercellular Adhesion Molecule 1 (ICAM1), ICAM1 (gene 3383); experiment: BSK_KF3CT_ICAM1: BioMAP Diversity Plus: KF3CT Assay for Intercellular Adhesion Molecule 1 (ICAM1) Biomarker Activity (AID 2283067); settings: primary human keratinocytes with fibroblasts; actives raise or lower the signal
Summary of the method: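 ICAM-1 levels are measured by ELISA 24 h after dosing a primary human co-culture of keratinocytes and foreskin fibroblasts. Activity in either direction is fitted relative to DMSO vehicle.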

[14] = BSK_KF3CT_SRB: Viability Assessment in the BioMAP Diversity Plus: KF3CT Assay (AID 2283069); settings: primary human keratinocytes with fibroblasts;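 note: total protein by sulforhodamine B staining as a cytotoxicity measure; read 24 h after compound addition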
Summary of the method: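 Human primary keratinocyte plus foreskin fibroblast co-culture exposed to chemicals for 24 h. Total protein measured by 0.1% sulforhodamine B staining after 10% TCA fixation, read at 560 nm; bidirectional fitting versus DMSO baseline.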

[15] = read-out: Interleukin-1 alpha (IL1a), IL1A (gene 3552); experiment: BSK_KF3CT_IL1a: BioMAP Diversity Plus: KF3CT Assay for Interleukin-1 alpha (IL1a) Biomarker Activity (AID 2283070); settings: primary human keratinocytes with fibroblasts; actives raise or lower the signal
Summary of the method: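 Human keratinocyte plus foreskin fibroblast primary co-culture, sampled 24 h after chemical dosing. IL-1a measured by ELISA; responses fitted bidirectionally against DMSO baseline (negative control), so gain or loss of signal both count.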

[16] = read-out: TIMP metallopeptidase inhibitor 2 (TIMP2), TIMP2 (gene 7077); experiment: BSK_KF3CT_TIMP2: BioMAP Diversity Plus: KF3CT Assay for TIMP metallopeptidase inhibitor 2 (TIMP2) Biomarker Activity (AID 2283071); settings: primary human keratinocytes with fibroblasts; actives raise or lower the signal
Summary of the method: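 Human primary keratinocyte/foreskin fibroblast co-culture dosed with chemical and sampled at 24 h. TIMP-2 levels quantified by ELISA; bidirectional fitting against DMSO negative control as baseline.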

[17] = read-out: Transforming growth factor beta 1 (TGFb1), TGFB1 (gene 7040); experiment: BSK_KF3CT_TGFb1: BioMAP Diversity Plus: KF3CT Assay for Transforming growth factor beta 1 (TGFb1) Biomarker Activity (AID 2283072); settings: primary human keratinocytes with fibroblasts; actives raise or lower the signal
Summary of the method: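 Human keratinocyte plus foreskin fibroblast primary co-culture, dosed with chemical for 24 h. TGF-b1 quantified by ELISA. Activity fitted bidirectionally against DMSO negative control as baseline.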

[18] = read-out: C-C motif chemokine 2 (Homo sapiens) (UniProt P13500); experiment: BSK_KF3CT_MCP1: BioMAP Diversity Plus: KF3CT Assay for Monocyte Chemoattractant Protein 1 (MCP1/CCL2) Biomarker Activity (AID 2283073); settings: primary human keratinocytes with fibroblasts; actives raise or lower the signal
Summary of the method: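 ELISA readout of MCP-1 after 24 h chemical dosing of a human skin primary co-culture of keratinocytes and foreskin fibroblasts. Activity was fitted in both directions against DMSO.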

[19] = read-out: Matrix Metallopeptidase 9 (MMP9), MMP9 (gene 4318); experiment: BSK_KF3CT_MMP9: BioMAP Diversity Plus: KF3CT Assay for Matrix Metallopeptidase 9 (MMP9) Biomarker Activity (AID 2283074); settings: primary human keratinocytes with fibroblasts; actives raise or lower the signal;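 for AC50: MMP9 protein level quantified by ELISA in the co-culture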
Summary of the method: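 Keratinocyte plus foreskin fibroblast human primary skin co-culture was dosed with chemical and MMP-9 was quantified by ELISA 24 h later. Bidirectional curve fitting used DMSO as negative control and activity baseline.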

[20] = read-out: Interferon-gamma inducible Protein 10 (IP10), CXCL10 (gene 3627); experiment: BSK_KF3CT_IP10: BioMAP Diversity Plus: KF3CT Assay for Interferon-gamma inducible Protein 10 (IP10) Biomarker Activity (AID 2283068); settings: primary human keratinocytes with fibroblasts; actives raise or lower the signal
Summary of the method: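 KF3CT co-culture (keratinocytes + foreskin fibroblasts), 24 h compound, IP-10 by ELISA; bidirectional fit vs DMSO baseline.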

Measured: AC50

Cc1c([N+](=O)[O-])c(C)c([N+](=O)[O-])c(C(C)(C)C)c1[N+](=O)[O-]
inactive: [1] | [2] | [3] | [4] | [6] | [7] | [8] | [9] | [10] | [11] | [13] | [14] | [15] | [16] | [17]
active: [5] 31.4 µM | [12] 29.5 µM | [18] 34 µM | [19] 31.1 µM

CCOP(=S)(OCC)OP(=S)(OCC)OCC
active: [1] 20 µM | [5] 23.2 µM | [11] 30.4 µM | [16] 20 µM
inactive: [2] | [3] | [4] | [6] | [7] | [8] | [9] | [10] | [12] | [13] | [14] | [15] | [17] | [18] | [19]

O=C1C=CC(=O)c2ccccc21
inactive: [3] | [4] | [14]
active: [1] 3.84 µM | [2] 1.27 µM | [5] 0.905 µM | [6] 1.17 µM | [7] 1.63 µM | [8] 2.41 µM | [9] 1.68 µM | [10] 1.98 µM | [11] 1.2 µM | [12] 1.53 µM | [13] 2.71 µM | [20] 2.81 µM | [15] 2.04 µM | [16] 1.67 µM | [17] 1.81 µM | [18] 3.45 µM | [19] 5.16 µM
